Records with an inconclusive call do not appear. The source made the active and inactive calls. Unless noted, calls follow the shape of the dose curve; as a rule, active = well fitted curve in the direction sought with a large enough effect; inconclusive = small, poorly fitted or top-dose-only effect, or another doubt; inactive = no such curve, though single readings can be large; an effect the other way counts as inactive or inconclusive.
Columns and labels:
[1] = molecular target: Lysosomal acid glucosylceramidase (Homo sapiens) (UniProt P04062); experiment: Glucocerebrosidase-p2 (AID 348; in the data active = potency below about 10 µM; also: potency is read from the fitted curve at half-maximal effect); details: purified GBA, blue fluorogenic substrate, 40 min
Sequence of Lysosomal acid glucosylceramidase (Homo sapiens) (P04062 whole entry, looked up): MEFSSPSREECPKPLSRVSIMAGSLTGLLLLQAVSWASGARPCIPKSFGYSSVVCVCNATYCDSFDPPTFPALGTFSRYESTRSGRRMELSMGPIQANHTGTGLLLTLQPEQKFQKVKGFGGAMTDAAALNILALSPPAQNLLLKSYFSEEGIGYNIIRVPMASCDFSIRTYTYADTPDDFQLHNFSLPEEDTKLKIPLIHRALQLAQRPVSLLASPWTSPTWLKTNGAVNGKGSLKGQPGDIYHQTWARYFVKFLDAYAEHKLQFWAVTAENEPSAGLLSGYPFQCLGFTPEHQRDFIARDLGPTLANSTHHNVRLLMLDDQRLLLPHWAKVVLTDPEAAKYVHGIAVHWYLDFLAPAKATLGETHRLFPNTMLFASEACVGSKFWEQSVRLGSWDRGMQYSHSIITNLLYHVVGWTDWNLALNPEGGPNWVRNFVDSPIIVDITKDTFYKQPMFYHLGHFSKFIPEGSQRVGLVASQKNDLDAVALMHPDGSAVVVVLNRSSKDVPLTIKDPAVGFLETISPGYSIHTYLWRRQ
Procedure, shortened: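 Compounds titrated from 0.6 nM upwards against 0.2 nM enzyme in pH 5.9 citric acid/KH2PO4, taurocholate, tween-20; blue fluorogenic substrate 80 uM, 40 min room temperature, stopped and read Ex 365/Em 440 for AC50.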

[2] = AP1 Signaling Pathway (AID 357; active = well fitted curve in either direction with a large enough effect, not every such curve was filed as active;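 also: ME-180 reporter cells stimulated with EGF at its EC50 level; % is scaled to controls: 0 for no effect and ±100 for the full control effect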); details: ME-180 AP-1-bla reporter, EGF-induced, beta-lactamase ratio, 5 h; at 7.69 µM (top of the series) unless noted
Procedure, shortened: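 A ratiometric CCF4 readout (405 nm excitation; 460 and 530 nm emission) quantified AP-1-driven beta-lactamase in ME-180 cells after 5 h with compound and EC50 EGF; AC50 values were derived for activators and inhibitors.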

[3] = NFAT Signaling Pathway (AID 444; active = well fitted curve in either direction with a large enough effect, not every such curve was filed as active;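 also: carbachol stimulus at about its EC50 of 1 µM final; % is scaled to controls: 0 for no effect and ±100 for the full control effect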); details: Jurkat NFAT-bla M1, carbachol, beta-lactamase ratio, 5 h; at 7.69 µM (top of the series) unless noted
Procedure, shortened: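 Jurkat cells carrying an NFAT-driven β-lactamase reporter and co-transfected muscarinic M1 receptor were treated with compound plus carbachol (1 uM final, an EC50 level) for 5 h at 37 °C. CCF4 loading followed for 1 h at RT; 460/530 nm ratio gave %activity.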

[4] = Stat Signaling Pathway (AID 446; active = well fitted curve in either direction with a large enough effect, not every such curve was filed as active;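 also: ME-180 cervical cancer cells given 40 pM IL-6 alongside compound; SIE-controlled beta-lactamase reporter measured as 460/530 nm FRET emission ratio; % is scaled to controls: 0 for no effect and ±100 for the full control effect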); details: ME-180 SIE beta-lactamase reporter, IL-6 stimulated, 5 h; at 7.69 µM (top of the series) unless noted
Procedure, shortened: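 ME-180 cells carrying a SIE-driven beta-lactamase reporter are stimulated with 40 pM IL-6 for 5 h at 37C in the presence of compound. The 460/530 nm FRET substrate ratio is read after 2.5 h at RT. Data are normalised to 300 pM IL-6 and to 125 nM JAK inhibitor controls.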

[5] = molecular target: Glucocorticoid receptor (Homo sapiens) (UniProt P04150); experiment: GR-GFP Redistribution (AID 450;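 active = compounds whose dose series gives a full or clear partial fitted curve of increased nuclear translocation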; also: potency is read from the fitted curve at half-maximal effect); details: U2OS GR-GFP nuclear translocation, laser cytometry, 2 h
Sequence of Glucocorticoid receptor (Homo sapiens) (P04150 whole entry, looked up): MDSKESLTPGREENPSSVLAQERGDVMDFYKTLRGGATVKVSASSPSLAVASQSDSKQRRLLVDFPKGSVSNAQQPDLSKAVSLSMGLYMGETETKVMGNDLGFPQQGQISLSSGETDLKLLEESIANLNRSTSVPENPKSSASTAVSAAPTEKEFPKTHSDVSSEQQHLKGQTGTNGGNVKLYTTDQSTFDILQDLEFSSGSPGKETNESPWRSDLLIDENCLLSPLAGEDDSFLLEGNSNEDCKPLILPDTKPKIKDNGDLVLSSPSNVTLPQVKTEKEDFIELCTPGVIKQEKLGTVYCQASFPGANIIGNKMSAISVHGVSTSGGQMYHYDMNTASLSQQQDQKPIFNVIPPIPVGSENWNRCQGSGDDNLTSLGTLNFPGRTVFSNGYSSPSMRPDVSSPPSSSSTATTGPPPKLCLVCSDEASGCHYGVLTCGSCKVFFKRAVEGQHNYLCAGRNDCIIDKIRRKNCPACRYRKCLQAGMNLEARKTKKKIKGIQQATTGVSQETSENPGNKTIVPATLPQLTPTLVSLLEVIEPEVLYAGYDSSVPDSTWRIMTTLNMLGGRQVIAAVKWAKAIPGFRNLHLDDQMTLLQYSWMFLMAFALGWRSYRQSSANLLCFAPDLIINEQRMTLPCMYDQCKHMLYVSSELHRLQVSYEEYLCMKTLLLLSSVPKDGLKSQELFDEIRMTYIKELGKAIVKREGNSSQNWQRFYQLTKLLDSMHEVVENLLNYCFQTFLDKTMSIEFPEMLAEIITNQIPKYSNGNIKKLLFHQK

[6] = molecular target: Mitogen-activated protein kinase 10 (Mus musculus) (UniProt Q61831); experiment: JNK3 AlphaScreen Assay (AID 530; active = well fitted curve in either direction with a large enough effect, not every such curve was filed as active;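 also: kinase came from lysate of stimulated human HepG2 cells; signal reports phosphorylation of biotinylated GST-cJun 1-79 at Ser73 with 10 µM ATP; % is scaled to controls: 0 for no effect and ±100 for the full control effect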); details: JNK3 lysate, c-Jun phosphorylation; series mostly up to 11.4 µM
Procedure, shortened: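 Inhibitors reduce antibody binding to phosphorylated biotin-cJun, lowering AlphaScreen luminescence. Lysates from HepG2 cells pre-activated by IL-1beta plus TNF-alpha supplied JNK3; compounds were titrated.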

[7] = molecular target: 3',5'-cyclic-AMP phosphodiesterase 4B (Homo sapiens) (UniProt Q07343); experiment: qHTS Assay for Inhibitors of PDE-IV (AID 607; active = well fitted activation curve with a large enough effect in the main read-out, with a control signal flat, not every such curve was filed as active; also: % of control where 0% means no effect); details: HEK293 ACTOne CNG channel cells, membrane potential fluorescence; series mostly up to 22.9 µM
Sequence of 3',5'-cyclic-AMP phosphodiesterase 4B (Homo sapiens) (Q07343 whole entry, looked up): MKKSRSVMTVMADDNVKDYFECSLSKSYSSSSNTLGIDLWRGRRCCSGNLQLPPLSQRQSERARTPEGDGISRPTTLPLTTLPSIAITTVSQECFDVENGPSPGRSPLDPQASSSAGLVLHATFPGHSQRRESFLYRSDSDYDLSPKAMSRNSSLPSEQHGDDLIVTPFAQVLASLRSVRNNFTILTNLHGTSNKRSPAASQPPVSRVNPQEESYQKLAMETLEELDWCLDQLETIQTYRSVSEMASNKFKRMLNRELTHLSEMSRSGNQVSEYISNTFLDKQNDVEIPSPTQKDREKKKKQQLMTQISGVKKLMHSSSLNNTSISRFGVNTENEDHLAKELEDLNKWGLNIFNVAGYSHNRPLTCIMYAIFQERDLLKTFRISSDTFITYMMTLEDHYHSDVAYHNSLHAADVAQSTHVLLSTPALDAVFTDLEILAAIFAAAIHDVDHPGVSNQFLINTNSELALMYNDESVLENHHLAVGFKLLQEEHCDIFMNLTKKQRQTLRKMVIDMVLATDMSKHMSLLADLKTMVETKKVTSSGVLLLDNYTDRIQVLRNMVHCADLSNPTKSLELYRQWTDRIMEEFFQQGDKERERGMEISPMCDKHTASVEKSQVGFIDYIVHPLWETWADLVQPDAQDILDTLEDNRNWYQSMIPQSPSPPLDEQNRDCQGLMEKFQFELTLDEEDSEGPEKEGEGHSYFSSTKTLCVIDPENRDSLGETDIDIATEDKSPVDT
Procedure, shortened: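 HEK293 ACTOne cells with CNG channel (1000/well), endogenous PDE4; membrane potential dye, compounds up to 22.9 uM final. Fluorescence Ex 535/Em 590; RO 20-1724 (100 uM final) as reference.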

[8] = molecular target: ATP-dependent 6-phosphofructokinase (Trypanosoma brucei brucei) (UniProt O15648); experiment: qHTS Assay to Find Inhibitors of T. brucei phosphofructokinase: hit validation (AID 492961); details: T. brucei PFK, ADP-Glo luminescence; series mostly up to 51.4 µM
Sequence of ATP-dependent 6-phosphofructokinase (Trypanosoma brucei brucei) (O15648 whole entry, looked up): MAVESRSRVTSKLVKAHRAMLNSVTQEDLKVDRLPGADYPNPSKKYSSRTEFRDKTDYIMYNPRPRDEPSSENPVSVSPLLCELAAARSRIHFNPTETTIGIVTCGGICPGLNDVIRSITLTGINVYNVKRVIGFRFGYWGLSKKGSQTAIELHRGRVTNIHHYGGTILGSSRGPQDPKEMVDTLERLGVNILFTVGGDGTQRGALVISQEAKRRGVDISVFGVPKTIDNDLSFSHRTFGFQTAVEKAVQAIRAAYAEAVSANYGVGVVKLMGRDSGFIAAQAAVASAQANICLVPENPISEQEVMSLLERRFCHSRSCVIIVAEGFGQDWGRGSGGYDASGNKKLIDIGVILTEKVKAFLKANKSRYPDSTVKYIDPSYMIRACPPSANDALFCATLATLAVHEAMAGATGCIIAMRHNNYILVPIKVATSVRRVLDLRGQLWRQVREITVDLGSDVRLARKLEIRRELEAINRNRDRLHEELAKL
Procedure, shortened: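 Reaction: 0.1 M triethanolamine pH 8.0, 5 mM MgCl2, F6P 0.5 mM, ATP 0.1 mM, PFK 1.25 nM, 45 min RT. Read-out: ADP-Glo luminescence. Analysis: concentration-response fits, classed by r2 and efficacy.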

[9] = molecular target: Ubiquitin carboxyl-terminal hydrolase 1 (Homo sapiens) (UniProt O94782); experiment: Inhibitors of USP1/UAF1: Pilot qHTS (AID 504865); details: purified USP1/UAF1, Ub-rhodamine cleavage fluorescence; series mostly up to 114 µM;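 also: rhodamine fluorescence freed from ubiquitin-rhodamine substrate followed over time; top concentration of the series differs between compounds; % is scaled to controls: 0 for no effect and ±100 for the full control effect; nearly all actives have a fitted effect of over 35% in size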
Sequence of Ubiquitin carboxyl-terminal hydrolase 1 (Homo sapiens) (O94782 whole entry, looked up): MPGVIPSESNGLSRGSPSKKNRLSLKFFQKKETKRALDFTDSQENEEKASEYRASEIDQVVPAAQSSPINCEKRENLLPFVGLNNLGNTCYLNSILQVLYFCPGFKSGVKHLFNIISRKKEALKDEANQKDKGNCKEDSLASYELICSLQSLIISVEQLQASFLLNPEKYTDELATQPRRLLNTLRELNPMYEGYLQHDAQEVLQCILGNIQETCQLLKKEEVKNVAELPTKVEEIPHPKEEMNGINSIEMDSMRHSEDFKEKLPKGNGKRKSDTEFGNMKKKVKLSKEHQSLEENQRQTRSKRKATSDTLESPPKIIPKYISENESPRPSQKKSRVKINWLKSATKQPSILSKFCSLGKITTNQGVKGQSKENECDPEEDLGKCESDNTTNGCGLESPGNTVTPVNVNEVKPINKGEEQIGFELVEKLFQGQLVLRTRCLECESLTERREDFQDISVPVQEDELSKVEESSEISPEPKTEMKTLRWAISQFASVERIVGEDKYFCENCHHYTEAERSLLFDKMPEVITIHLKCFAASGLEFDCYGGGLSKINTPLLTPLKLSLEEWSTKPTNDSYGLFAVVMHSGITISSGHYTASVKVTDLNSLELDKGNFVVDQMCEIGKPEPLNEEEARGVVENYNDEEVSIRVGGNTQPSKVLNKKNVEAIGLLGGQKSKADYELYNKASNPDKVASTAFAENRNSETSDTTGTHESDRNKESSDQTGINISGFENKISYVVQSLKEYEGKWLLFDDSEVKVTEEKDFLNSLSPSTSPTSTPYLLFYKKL
Procedure, shortened: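 Kinetic fluorescence assay: 1nM USP1/UAF1, 15 min compound preincubation, then 150nM Ub-Rho; 480/540 nm.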

[10] = molecular target: Luciferin 4-monooxygenase (Photinus pyralis) (UniProt P08659); experiment: Biochemical firefly luciferase enzyme assay for NPC (AID 624030);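 also: purified P. pyralis luciferase at 10 nM with luciferin and ATP substrate; 0% = DMSO and -100% = full luciferase inhibition by PTC124 control; nearly all actives have a fitted effect of over 70% in size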; details: purified P. pyralis luciferase, luminescence, 5 min; series mostly up to 58.6 µM
Sequence of Luciferin 4-monooxygenase (Photinus pyralis) (P08659 whole entry, looked up): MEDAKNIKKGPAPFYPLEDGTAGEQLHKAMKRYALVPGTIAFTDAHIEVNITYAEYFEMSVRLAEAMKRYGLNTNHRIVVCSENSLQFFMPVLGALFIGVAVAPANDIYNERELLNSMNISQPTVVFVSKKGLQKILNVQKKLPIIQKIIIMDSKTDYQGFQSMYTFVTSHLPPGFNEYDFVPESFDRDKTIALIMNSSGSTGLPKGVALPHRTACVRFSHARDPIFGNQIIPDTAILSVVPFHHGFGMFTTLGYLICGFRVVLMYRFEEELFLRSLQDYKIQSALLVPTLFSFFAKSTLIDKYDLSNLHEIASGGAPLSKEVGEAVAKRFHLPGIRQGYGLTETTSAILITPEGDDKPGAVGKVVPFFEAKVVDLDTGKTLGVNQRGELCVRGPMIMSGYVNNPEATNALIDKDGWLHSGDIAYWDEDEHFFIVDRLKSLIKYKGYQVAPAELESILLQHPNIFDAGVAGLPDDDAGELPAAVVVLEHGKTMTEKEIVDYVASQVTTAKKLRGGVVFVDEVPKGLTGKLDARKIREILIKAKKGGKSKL
Procedure, shortened: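 Counter-screen for direct inhibition of the luciferase enzyme by approved-drug library compounds, run at 10 nM enzyme in 50 mM Tris acetate (final). Luminescence was read within 5 min of enzyme-buffer addition and normalized to PTC124 versus DMSO (0%).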

[11] = S16 Schwann cell viability assay (CellTiter-Glo assay) (AID 624031); details: S16 rat Schwann cells viability, 24 h; series mostly up to 57.5 µM;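 also: native untransfected S16 rat Schwann cells; cellular ATP luminescence as a viability measure; plate controls were DMSO-treated cells for no effect and cell-free wells for full effect; nearly all actives have a fitted effect of over 70% in size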
Procedure, shortened: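 Concentration-effect curves come from CellTiter-Glo luminescence of S16 rat Schwann cells after 24 h compound exposure. Each reading was normalized to DMSO wells (0%) and wells without cells, and curves were ranked by r2 and response magnitude.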

[12] = S16 Schwann cell PMP22 intronic element firefly luciferase assay (AID 624032); details: S16 rat Schwann cells, PMP22 element FLuc, 24 h; series mostly up to 57.5 µM;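 also: plate controls were DMSO for no effect and PTC124 positive control mean for full effect; nearly all actives have a fitted effect of over 30% in size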
Procedure, shortened: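 Rat S16 Schwann cells stably carrying a PMP22 intronic element-driven Fluc reporter were seeded overnight, then exposed to compounds for 24 h at 37 °C. Luminescence was normalized to PTC124 (positive control) and DMSO (0% activity).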

[13] = S16 Schwann cell PMP22 intronic element beta-lactamase assay (AID 624044; calls by dose curve;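 also: 0% = DMSO and -100% = potassium clavulanate positive control; nearly all actives have a fitted effect of over 15% in size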); details: S16 rat Schwann cells, PMP22 element beta-lactamase FRET, 24 h; series mostly up to 38.3 µM
Procedure, shortened: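 Rat S16 Schwann cells with beta-Lac driven by a PMP22 intronic element, compound-treated 24 h at 37 °C. LiveBLAzer FRET B/G read: 460 nm normalized to potassium clavulanate vs DMSO; 535 nm FRET as viability; concentration-effect curves classified.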

[14] = qHTS profiling for inhibitors of Plasmodium falciparum proliferation (AID 504749);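 also: 0% = DMSO vehicle and full inhibition = artemisinin control; nearly all actives have a fitted effect of over 60% in size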; details: P. falciparum in erythrocytes, SYBR Green DNA, 72 h, at 28.7 µM (top of the series)
Procedure, shortened: (§1)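 Parasite proliferation within erythrocytes, 72 h exposure. Endpoint: SYBR Green I fluorescence after overnight lysis at room temperature. Controls: 0.29 uM artemisinin, DMSO.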

[15] = test system: 3D7; experiment: as above; details: P. falciparum in erythrocytes, SYBR Green DNA, 72 h; series mostly up to 28.7 µM
Procedure, shortened: as §1

[16] = test system: 7G8; experiment: as above; details: P. falciparum in erythrocytes, SYBR Green DNA, 72 h; series mostly up to 28.7 µM
Procedure, shortened: as §1

[17] = test system: AA1029; experiment: as above; details: P. falciparum in erythrocytes, SYBR Green DNA, 72 h; series mostly up to 28.7 µM
Procedure, shortened: as §1

[18] = test system: AS120; experiment: as above; details: P. falciparum in erythrocytes, SYBR Green DNA, 72 h; series mostly up to 28.7 µM
Procedure, shortened: as §1

[19] = test system: ATS189; experiment: as above; details: P. falciparum in erythrocytes, SYBR Green DNA, 72 h; series mostly up to 28.7 µM
Procedure, shortened: as §1

[20] = test system: ATS95; experiment: as above; details: P. falciparum in erythrocytes, SYBR Green DNA, 72 h; series mostly up to 28.7 µM
Procedure, shortened: as §1

[21] = test system: C2A; experiment: as above; details: P. falciparum in erythrocytes, SYBR Green DNA, 72 h; series mostly up to 28.7 µM
Procedure, shortened: as §1

[22] = test system: CP185; experiment: as above; details: P. falciparum in erythrocytes, SYBR Green DNA, 72 h; series mostly up to 28.7 µM
Procedure, shortened: as §1

[23] = test system: CP191; experiment: as above; details: P. falciparum in erythrocytes, SYBR Green DNA, 72 h; series mostly up to 28.7 µM
Procedure, shortened: as §1

[24] = test system: CP192; experiment: as above; details: P. falciparum in erythrocytes, SYBR Green DNA, 72 h; series mostly up to 28.7 µM
Procedure, shortened: as §1

[25] = test system: CP194; experiment: as above; details: P. falciparum in erythrocytes, SYBR Green DNA, 72 h; series mostly up to 28.7 µM
Procedure, shortened: as §1

[26] = test system: CP201; experiment: as above; details: P. falciparum in erythrocytes, SYBR Green DNA, 72 h; series mostly up to 28.7 µM
Procedure, shortened: as §1

[27] = test system: CP203; experiment: as above; details: P. falciparum in erythrocytes, SYBR Green DNA, 72 h; series mostly up to 28.7 µM
Procedure, shortened: as §1

[28] = test system: CP211; experiment: as above; details: P. falciparum in erythrocytes, SYBR Green DNA, 72 h; series mostly up to 28.7 µM
Procedure, shortened: as §1

[29] = test system: CP215; experiment: as above; details: P. falciparum in erythrocytes, SYBR Green DNA, 72 h; series mostly up to 28.7 µM
Procedure, shortened: as §1

[30] = test system: CP217; experiment: as above; details: P. falciparum in erythrocytes, SYBR Green DNA, 72 h; series mostly up to 28.7 µM
Procedure, shortened: as §1

[31] = test system: CP237; experiment: as above; details: P. falciparum in erythrocytes, SYBR Green DNA, 72 h; series mostly up to 28.7 µM
Procedure, shortened: as §1

[32] = test system: CP238; experiment: as above; details: P. falciparum in erythrocytes, SYBR Green DNA, 72 h; series mostly up to 28.7 µM
Procedure, shortened: as §1

[33] = test system: CP247; experiment: as above; details: P. falciparum in erythrocytes, SYBR Green DNA, 72 h; series mostly up to 28.7 µM
Procedure, shortened: as §1

[34] = test system: CP250; experiment: as above; details: P. falciparum in erythrocytes, SYBR Green DNA, 72 h; series mostly up to 28.7 µM
Procedure, shortened: as §1

[35] = test system: CP252; experiment: as above; details: P. falciparum in erythrocytes, SYBR Green DNA, 72 h; series mostly up to 28.7 µM
Procedure, shortened: as §1

O=C(O)[C@@H](O)[C@@H](O)[C@H](O)C(=O)CO
inactive: Potency [1] > 11.4 µM | activity change, negative = inhibition [2] -1.75% | activity change, negative = inhibition [3] -10.1% | activity, negative = inhibition [4] 9.54% | Potency [5] > 46 µM | Potency [6] | Potency [7] | outcome [8] | Potency [9] | outcome [10] | Potency [11] | Potency [12] | outcome [13] | activity, negative = inhibition ([14]; parasite line A) 6.93% | activity, negative = inhibition ([14]; parasite line B) 7.4% | Potency [15] | Potency [16] | Potency [17] | Potency [18] | Potency [19] | Potency [20] | Potency [21] | Potency [22] | Potency [23] | Potency [24] | Potency [25] | Potency [26] | Potency [27] | Potency [28] | Potency [29] | Potency [30] | Potency [31] | Potency [32] | Potency [33] | Potency [34] | Potency [35]
